Screens (PubChem)
Pf Dd2 growth – Plasmodium falciparum Dd2 growth inhibition; P. falciparum Dd2 growth, SYBR Green, 72 h; AID 1347417; Potency, µM (series often up to 28.9 µM), inactives show at the highest dose activity, negative = inhibition, usual class: inhibitors; hit rate 4.3% among 120,000; active = well fitted inhibition curve with a large enough effect;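 note: plate controls were DMSO vehicle for no effect and reference drug for full effect; nearly all actives have a fitted effect of over 65% in size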
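Infected erythrocytes (Dd2, 0.3% parasitemia, 2.5% hematocrit final) are added to compound in RPMI-1640/Albumax II medium, grown 72 h at 37C in low oxygen, then lysed with saponin/Triton-X containing SYBR Green and read by fluorescence.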
The depositor's hits bear a star; i = inactive; ! = not active in a repeat; [ ] = remark or other dose. The full list was thinned out, with hits kept by preference. Potency is the fitted concentration of half-maximal effect.

SMILES	Pf Dd2 growth
CCOc1ccc(NC(=O)Cn2nc(Cc3cccnc3)c3ccccc3c2=O)cc1	-24.1%
Cc1cc2nc3n(c(=O)c2n1CC(=O)Nc1ccc(F)cc1F)CCCCC3	87.9%
O=c1c(S(=O)(=O)c2ccccc2)cn(Cc2ccccc2)c2cc(N3CCCC3)c(F)cc12	-5.1%
O=C(CN1CCn2nc(C(O)CO)cc2C1)Nc1ccc(Cl)cn1 (configuration not stated)	-18.3%
Cc1noc(C)c1-c1cnc(Nc2cc(F)cc(N3CCOCC3)c2)c2c1CCO2	-5.9%[44.1 µM]
Cc1cc(C)c(NC(=O)CSc2nncn3c2cc2oc(C)cc23)c(C)c1	220.7%[5.79 µM]
COc1ccc(-c2nc3c(c(-c4ccccc4)n2)CN(C(C)=O)CC3)cc1	i
Cc1cnc(C2CCC2)n1CC1CCN(C(=O)C(C)c2ccccc2)CC1 (configuration not stated)	8.91µM*
CC(C)CNC(=O)c1ccnc(-c2nnc3ccc(N4CCN(C)CC4)nn23)c1	-1.8%[44.1 µM]
COCc1cc(C)nc2sc(C(=O)Nc3ccccc3O)c(N)c12	8.91µM*
O=C(C1CC1)N1CC[C@H](c2nc3ccccc3s2)C1	-22.6%[44.1 µM]
CCN(C(=O)CSc1nc(-c2ccc(C(C)C)cc2)no1)c1ccccc1	1.12µM*
CCCc1cc(N2CCC(N[C@@H]3CCNC3)CC2)nc(C)n1	-10.6%
COCCNC(=O)C[C@@H]1C[C@@H](C(C)C)[C@H](CNC(=O)CCC(=O)O)C=C1C	5.2%[44.1 µM]
O=C(N[C@@H]1CCOC[C@H]1OCCO)c1cccc(-c2ccco2)c1	-2.5%
c1cnc(N2CC[C@H](c3nnc(-c4ccncc4)o3)C2)nc1	-22.1%[44.1 µM]
CCn1ccc2c(CN3CCC4(CCCN(CCOC)C4=O)C3)cccc21 (configuration not stated)	-14.1%
COc1ccc(C(=O)N2CCC(C(=O)Nc3ccc(OC)cc3OC)CC2)cc1	52.4%
CC(=O)Nc1cccc(-c2cnc3n[nH]c(-c4sccc4C)c3n2)c1	i
O=C(O)COCC(=O)N[C@H]1CCN2C(=O)c3cc(-c4ccccc4)ccc3NC(=O)[C@H]12	-19.1%[44.1 µM]
COCCN(Cc1ccncc1)C(=O)C1CCN(C(=O)C2CC2)CC1	29.3%
COc1cccc(C(=O)N2CCC(c3n[nH]c(=O)n3Cc3ccc(F)cc3)CC2)c1	-15.6%
COc1ccc(S(=O)(=O)N2CCC3(CC2)CC(N(C)Cc2ccccc2)CCO3)cc1 (configuration not stated)	11.2µM*
O=C1CC(c2ccccc2)N(C(=O)CNC(=O)Cn2c(=O)oc3ccccc32)CCCCCN1 (configuration not stated)	-22.3%
Cc1nc(C)c(C(=O)N2CC3CC(C2)[C@H]2CCCC(=O)N2C3)s1 (some centres not stated)	-9.3%
SMILES	Pf Dd2 growth
COc1ccc(C(=O)N2CCC(Cc3nc(-c4ccccc4)no3)CC2)cc1F	i
O=C(O)[C@H](Cn1ccc(=O)[nH]c1=O)NC1CCOCC1	1.2%[44.1 µM]
O=C(c1ccc(CS(=O)(=O)c2c(Cl)cccc2Cl)o1)N1CCN(c2ccccc2)CC1	11.2µM*
Cn1cnc(S(=O)(=O)NCC2Cn3cccc3CN2Cc2ccccc2)c1 (configuration not stated)	-15.9%
Cc1nc(C(=O)N2CCC3(CCC(=O)N(CCc4cnc[nH]4)C3)CC2)cs1	29.2%
COCCOc1cc(=O)n2c(c1C(=O)NCCC1=CCCCC1)CCOCC2	-4.9%
O=C(c1cccnc1OC1CCN(Cc2ccccn2)C1)N1CCOCC1 (configuration not stated)	i
Cc1ccc(CN2C[C@H]3CN(Cc4ccc(OC(F)(F)F)cc4)CCN3C2=O)cc1	-24.5%[44.1 µM]
Cc1nccn1CC1CCN(C(=O)c2cn(C3CCC(N)CC3)nn2)CC1 (configuration not stated)	-0.8%
CC1(c2ccccc2)N(Cc2ccccc2C#N)C(=O)OC12CCN(c1ccncc1)CC2 (configuration not stated)	11.2µM*
Cc1ccc(C(=O)N2CC(C(=O)NC3CCCCC3)C3(CCOCC3)C2)cc1 (configuration not stated)	-18.2%
COc1cccc(C2C(C(=O)Nc3ccccc3)=C(C)Nc3nnnn32)c1OC (configuration not stated)	-24.9%
Cc1nonc1CN(C)C(=O)CC(c1ccccc1)c1cccc(Cl)c1 (configuration not stated)	-21.3%
CCOc1ccccc1C(=O)N1CCN(Cc2ccc(=O)n(C)c2)CC1	-20.2%
Cc1ccc(-n2c(SCC(=O)NCc3ccc(F)cc3)nc3c([nH]c4ccccc43)c2=O)cc1	i
Cc1cccc(N2CCN(C(=O)C3CCN(S(=O)(=O)c4c(C)noc4/C=C/c4ccccc4F)CC3)CC2)c1C	i
N#Cc1cccc(-c2cn3c(n2)N(C(=O)CC2CCNCC2)CCC3)c1	i
CS(=O)(=O)N1C[C@H]2CCN(C(=O)c3ncccc3F)C[C@H]21	11.2%
Cc1ccc(/C=C/c2onc(C)c2S(=O)(=O)N2CCC(C(=O)N3CCN(c4cccc(C)c4)C(C)C3)CC2)cc1 (configuration not stated)	i
CCCCn1cc(S(=O)(=O)c2ccc(OC)cc2)c(=O)c2cc(F)c(N3CCOCC3)cc21	11.2µM*
O=C1CCN(C(=O)[C@@H](Cc2ccccc2)NC(=O)c2ccoc2)CCOCCN1	-19.5%
Cc1nc2c(c(-c3ccc(O)cc3)n1)CN(Cc1cccnc1)CCC2	-1.2%
COCCNC(=O)C[C@@H]1C[C@H]2O[C@H](CNC(=O)N3CCOCC3)[C@@H](O)[C@H]2O1	-0.4%[44.1 µM]
Cc1cccc(C(=O)N2CCc3cc(CNC(=O)c4ccnn4C)ccc32)c1	i
COC(=O)[C@@H]1Cc2c([nH]c3ccccc23)[C@H]2C[C@H](NCCNC(C)=O)C[C@@H](c3ccc(C(F)(F)F)cc3)N21	-1.2%
SMILES	Pf Dd2 growth
CNC(=O)[C@@H](c1ccc(OC)cc1)N1CCC[C@H]1C(=O)N1CCCC1	-13.3%[44.1 µM]
COc1cc(CNC(C)Cn2nc(C)cc2C)ccc1OCCN1CCCC1 (configuration not stated)	3.55µM*
Cc1ccc2nc(-c3cccnc3)c(Nc3ccc(C(C)C)cc3)n2c1	18.1%
Cc1noc(-c2cn(C3CCN(C(=O)c4cc(F)ccc4F)CC3)nn2)n1	i
CCCCOc1c(CNC(C)c2ncccc2C)cccc1OC (configuration not stated)	5.62µM*
Cc1cc2c(c(=O)n(-c3ccccc3)c(=O)n2CC(=O)Nc2ccccc2C(F)(F)F)n1C	-5.8%
CCN1c2cc(C(=O)N3CCN(c4ccccc4F)CC3)ccc2C(=O)N2CCCCC21 (configuration not stated)	i
Cc1ccccc1-n1nc(C)c2c1NC(=O)CSC2c1ccc(Cl)cc1 (configuration not stated)	1.5%
CC1(C(=O)NCc2cccnc2)CCc2cnc(NCc3ccccc3)nc21 (configuration not stated)	i
CCOC(=O)C1CCCN(C(=O)CC(c2ccc3c(c2)OCO3)c2cn(CC)c3ccccc23)C1 (configuration not stated)	7.08µM*
Cc1nnc2n1CCC(N(C)S(=O)(=O)c1cccnc1)CC2 (configuration not stated)	-14.3%
Cc1ccc(SCc2ccc(-c3nc(C4CCOC4)no3)o2)cc1 (configuration not stated)	-26.1%
COc1ccc(CN2CCCC3(Cc4ccccc4CNC3=O)C2)c(OC)n1 (configuration not stated)	5.01µM*
O=C(O)Cn1nc(N2CCN(c3ccc(F)cc3)CC2)ccc1=O	25.1%
